# Source: PubChem
# L3MBTL1 inh – blocks human L3MBTL1; Q9Y468; AlphaScreen L3MBTL1–H3K9me1 peptide binding; Potency, µM (doses to about 57.1 µM), for inactives: top-dose activity, negative = inhibition, actives largely listed as inhibitors; hit rate 0.66% among 230,000; AID 485360; further: nearly all actives have a fitted effect of over 60% in size
#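 L3MBTL1 (50 nM) pre-complexed 30 min with biotinylated H3(1-15)K9me1 peptide (75 nM), then compounds added for 30 min at room temperature; AlphaScreen streptavidin donor/nickel chelate acceptor beads (10 ug/mL final) read after 30 min dark incubation.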
# APEX1 inh – inhibitors of human APE1 endonuclease | P27695 | recombinant APE1, TAMRA/BHQ-2 abasic DNA cleavage fluorescence | Potency, µM (series often up to 65.8 µM), inactives show top-dose activity change, negative = inhibition, most hits filed as inhibitors | hit rate 0.35% among 350,000 | AID 2517;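 further: plate controls were vehicle for no effect and reference inhibitor for full effect; nearly all actives have a fitted effect of over 55% in size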
#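 Enzyme (0.75 nM final) and test compound are incubated 15 min at room temperature before adding 50 nM quenched THF abasic-site duplex. Cleavage dequenches TAMRA, followed at 525/598 nm over three reads one minute apart.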
# RECQ1 inh-1 – RECQ1 (human) helicase inhibition; P46063; RECQ1 DNA unwinding, red fluorescence kinetic read; Potency, µM (titrated, usually from 57.3 µM), inactives show top-dose activity, negative = inhibition, most hits filed as inhibitors; hit rate 0.54% among 240,000; AID 2549;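 further: plate controls were vehicle for no effect and no enzyme for full effect; nearly all actives have a fitted effect of over 30% in size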
# Target sequence (P46063 whole entry, looked up): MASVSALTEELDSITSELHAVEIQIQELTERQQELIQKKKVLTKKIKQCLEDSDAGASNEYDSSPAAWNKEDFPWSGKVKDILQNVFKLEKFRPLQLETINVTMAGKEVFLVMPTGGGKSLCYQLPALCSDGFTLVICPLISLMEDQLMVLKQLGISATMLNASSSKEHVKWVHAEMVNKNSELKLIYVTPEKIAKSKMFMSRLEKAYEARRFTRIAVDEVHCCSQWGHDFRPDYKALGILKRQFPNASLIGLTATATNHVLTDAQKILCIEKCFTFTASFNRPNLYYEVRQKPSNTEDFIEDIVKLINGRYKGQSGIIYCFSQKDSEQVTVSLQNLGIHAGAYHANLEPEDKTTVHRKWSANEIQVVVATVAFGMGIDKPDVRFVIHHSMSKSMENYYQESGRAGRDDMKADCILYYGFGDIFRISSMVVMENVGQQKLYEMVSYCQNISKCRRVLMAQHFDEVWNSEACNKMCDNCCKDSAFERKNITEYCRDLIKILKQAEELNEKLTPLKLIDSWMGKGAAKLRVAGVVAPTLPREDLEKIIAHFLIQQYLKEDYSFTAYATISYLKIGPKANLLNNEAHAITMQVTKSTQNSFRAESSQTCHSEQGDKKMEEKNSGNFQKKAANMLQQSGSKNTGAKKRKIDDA
#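 RECQ1T1 50 nM; forked duplex (20 bp + 30-nt ss tails) 200 nM, ATP 2 mM final; pH 8.0, 2 mM MgCl2, 2.5 ug/ml poly(dI-dC); 15 min compound preincubation; discontinuous kinetic read over 2 h at RT.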
# BLM helicase inh – inhibitors of human Bloom syndrome helicase BLM; AID 2528; recombinant BLM DNA unwinding, fluorescence dequenching; hit rate 0.2% among 350,000; Potency, µM (highest dose often 56.1 µM), without a hit: at the top dose activity change, negative = inhibition, usual class: inhibitors;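 further: plate controls were vehicle for no effect and no enzyme for full effect; nearly all actives have a fitted effect of over 35% in size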
# TDP1 inh – TDP1 (human) enzyme inhibition; Q9NUW8; recombinant TDP1, AlphaScreen DNA substrate cleavage; Potency, µM (top dose mostly 130 µM), inactives show top-dose activity change, negative = inhibition, hits mostly inhibitors; hit rate 0.28% among 350,000; further: nearly all actives have a fitted effect of over 40% in size
#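 Compounds were preincubated with Tdp1 (1 nM final) for 15 min at room temperature before substrate (15 nM final) started a 5 min reaction; beads (10 ug/ml final) were then added for 10 min before AlphaScreen detection.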
# KDM4E inh – inhibitors of human JMJD2E histone demethylase. hit rate 1.6% among 230,000. JMJD2E catalytic domain, FDH-coupled NADH fluorescence (FDH is formaldehyde dehydrogenase). Potency, µM (series often up to 57.1 µM), without a hit: at the top dose activity change, negative = inhibition, hits mostly inhibitors. B2RXH2; active means well fitted inhibition curve with a large enough effect, not every such curve was filed as active; inconclusive means small, poorly fitted or top-dose-only effect, or another doubt; inactive means no such curve, though single readings can be large or run the other way;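 further: 0% = wells with enzyme and -100% = buffer wells without enzyme; nearly all actives have a fitted effect of over 50% in size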
# RECQ1 inh conf – confirmation of human RECQ1 helicase inhibitors | Potency, µM (series often up to 229 µM), for the others: at the top dose activity change, negative = inhibition, most hits filed as inhibitors | RECQ1 helicase DNA unwinding, fluorescence | shares compounds with RECQ1 inh-1 | hit rate 28% among 610; further: nearly all actives have a fitted effect of over 45% in size
# RECQ1 ADP FP – displaces ADP in a fluorescence polarization counter-screen for RECQ1 hits | hit rate 27% among 530 | Potency, µM (highest dose often 228 µM), without a hit: at the top dose activity change, negative = inhibition, hits mostly inhibitors | ADP fluorescence polarization displacement counterscreen | shares compounds with RECQ1 inh-1; further: nearly all actives have a fitted effect of over 45% in size
# RECQ1 inh-2 – confirmation of human RECQ1 helicase inhibitors | Potency, µM (series often up to 119 µM), inactives show at the top dose activity, negative = inhibition, usual class: inhibitors | shares compounds with RECQ1 inh-1 | recombinant RECQ1 DNA unwinding, red fluorescence | hit rate 15% among 1,100; further: nearly all actives have a fitted effect of over 50% in size
# * hit, by the source's call; i = inactive; ? = inconclusive; · = no result given; ! = a repeat was not active; [ ] = dose if it differs, or a comment. The entries come from a sample that favours hits as a whole. Unless noted, the call rests on the fitted dose curve; in most records, active means well fitted curve in the direction sought with a large enough effect; inconclusive means small, poorly fitted or top-dose-only effect, or another doubt; inactive means no such curve, though single readings can be large; an effect the other way counts as inactive or inconclusive. Unless noted, on the % scale 0 is the no-effect control and ±100 the full control effect; potency means the concentration at half of the fitted maximal effect.
SMILES,L3MBTL1 inh,APEX1 inh,RECQ1 inh-1,BLM helicase inh,TDP1 inh,KDM4E inh,RECQ1 inh-2,others
CCc1nn2c(=O)cc(COC(=O)c3cccc(NC(=O)c4cccs4)c3)nc2s1,·,·,·,-12%,-1%,·,·,
O=C(O)c1cccc(NC(=S)NC(=O)c2ccc(-c3ccccc3)cc2)c1,-10%,-6%,i,-2%,-2%,-14%,·,
COc1cccc2c(SCC(=O)N/N=C/c3ccccc3)cc(C)nc12,9%,-3%,-6%,-2%,3%,-10%,·,
O=C(COC(=O)c1cccc(S(=O)(=O)N2CCN(c3ccccc3)CC2)c1)NCc1ccco1,?,?,35µM*,18µM*,79µM*,-4%,?,
Cc1cc(C)c(NC(=O)CN2C(=O)CCSc3ccc(S(=O)(=O)N4CCCC4)cc32)c(C)c1,·,·,·,-5%,2%,·,·,
CCOC(=O)Cc1csc(SCC(=O)Nc2sc3c(c2C(N)=O)CCC3)n1,?,?,?,-21%,?,?,?,
O=C(CCCOc1ccc(Cl)cc1Cl)Nc1ccccn1,12%,-4%,18%,2%,-2%,-8%,·,
Cc1ccc(NS(=O)(=O)c2ccc3c(c2)N(C)CCO3)cc1C,·,·,·,·,5%,·,·,
COc1cc(C(=O)NC(=S)Nc2ccc(N3CCCC3)cc2)cc(OC)c1OC,-10%,-10%,?,-3%,11%,?,-10%,
CC(C)=C1C(=O)NN(c2ccc(C)c(Cl)c2)C1=O,-20%,-1%,?,-5%,8%,2%,-3%,
O=C(NCC(O)CO)c1c(I)c(C(=O)NCC(O)CO)c(I)c(N(CCO)C(=O)CO)c1I (stereo not given),·,2%[21 µM],·,·,·,·,·,
CCOC(=O)[C@H](CCc1ccccc1)N[C@@H](C)C(=O)N1Cc2cc(OC)c(OC)cc2C[C@H]1C(=O)O,·,-7%,·,·,·,·,·,
N/C(=N\NC(=O)c1ccccc1Cl)c1cc2ccccc2oc1=O,·,4%,28µM*,-7%,2%,-4%,-6%,
Cc1ccc(C(=O)OCc2nc3ccsc3c(=O)[nH]2)o1,-4%,-2%,·,·,·,·,·,
CCCc1nc2ccccc2c(C(=O)OCC(=O)Nc2c(C)n(C)n(-c3ccccc3)c2=O)c1CC,-5%,2%,-11%,1%,5%,7%,·,RECQ1 inh conf=12%;RECQ1 ADP FP=14%
CC(C)C(=O)Nc1nnc2n1CCS2,·,·,·,0%,7%,·,·,
COCCn1c(N)c(C(=O)NCc2cccs2)c2nc3ccccc3nc21,61%,?,?,-13%,?,?,-16%,
Cc1ccc(Nc2nc(N)c([N+](=O)[O-])c(NCc3ccco3)n2)cc1C,-11%,-2%,35µM*,?,9%,7%,50µM*,
CCOc1ccccc1NC(=O)CSc1nc2ccccc2c2nc(CCn3cncc3C)nn12,·,·,·,-5%,-1%,·,·,
O=C(O)c1ccccc1OC1=NS(=O)(=O)c2ccccc21,·,·,·,·,2%,·,·,
COc1ccc(NC(=O)CSc2nc(O)cc(=O)n2-c2ccccc2OC)cc1,-4%,-7%,?,-25%,6%,-5%,-18%,
Cc1ccc(S(=O)(=O)c2[nH]c(-c3ccccc3)nc2SCC(=O)O)cc1,·,·,·,-2%,-1%,·,·,
O=C(/C=C/c1ccc2c(c1)OCO2)c1ccc[nH]1,-5%,0%,0%,0%,3%,-30%,·,
CCN(Cc1ccccc1)S(=O)(=O)c1ccc(-c2coc(C)n2)cc1,·,·,·,-3%,-3%,·,·,
C#CCOCCOCCOCCNc1nc(N2CCN(C(=O)[C@H](CCC(=O)O)n3cc(C(N)CO)nn3)CC2)nc(N2CCN(C(=O)[C@H](CCC(=O)O)n3cc(C(N)CO)nn3)CC2)n1 (stereo not given in full),·,?,i,-2%,-1%,-6%,·,
SMILES,L3MBTL1 inh,APEX1 inh,RECQ1 inh-1,BLM helicase inh,TDP1 inh,KDM4E inh,RECQ1 inh-2,others
CCN1CCN(C(=O)c2sc3ncnc(N4CCc5ccccc5C4)c3c2C)CC1,·,24%,28µM*,-1%,1%,-24%,-14%,
CCCCC1=CC2=CC(=O)C(C)(OC(=O)CC)C(=O)C2=CN1Cc1ccco1 (stereo not given),·,?,?,-6%[12.4 µM],8%[12.3 µM],22µM*!,-11%,
CCOc1ccc(C(=O)Nc2ccc(S(=O)(=O)N3CCOCC3)cc2)cc1OCC,24%,4%,i,0%,10%,?,·,
CC(C)(C)n1ncc2c(=O)n(Cc3ccc(C#N)cc3F)cnc21,·,-2%,·,·,·,·,·,
O=C(NCCN1CCOCC1)C1(C(F)(F)F)CC(CCCO)CCCO1 (stereo not given),·,1%,i,-2%,1%,·,·,
Oc1ccc2ccccc2c1C=NCc1ccccc1,?,2%,-8%,-11%,8%,?,·,
Cc1ccc(-c2nn(-c3cccc(F)c3)cc2CN2CCN(c3ccccn3)CC2)o1,-19%,15%,?,-20%,5%,?,?,
O=S(=O)(c1ccc2c(c1)OCCO2)N1CCN(S(=O)(=O)c2ccc(F)cc2F)CC1,·,·,·,·,-20%,·,·,
O=C1OC(c2ccc(F)cc2)=C/C1=C\c1ccc([N+](=O)[O-])o1,·,3%,22µM*,-23%,-10%,?,·,RECQ1 inh conf=-5%[114 µM]
O=[N+]([O-])c1ccc(S(=O)(=O)Nc2ccccn2)cc1,-5%[2.29 µM],32%,·,-7%,·,·,·,
